Consider one sequence from PMC7862700, “An all-to-all approach to the identification of sequence-specific readers for epigenetic DNA modifications on cytosine”.

What all share (test): DAPPL (digital affinity profiling via proximity ligation, sequencing); 10 mM Tris-HCl pH 7.5, 50 mM NaCl, 1 mM DTT, 4% glycerol, room temperature, 30 min; GST-TFs on glutathione beads, 16-mer random dsDNA library, 0.1% formaldehyde crosslink after washing; high values mean tight binding
One test deals with T1, FEV (Homo sapiens, UniProt Q99581 1-238).
T1 sequence: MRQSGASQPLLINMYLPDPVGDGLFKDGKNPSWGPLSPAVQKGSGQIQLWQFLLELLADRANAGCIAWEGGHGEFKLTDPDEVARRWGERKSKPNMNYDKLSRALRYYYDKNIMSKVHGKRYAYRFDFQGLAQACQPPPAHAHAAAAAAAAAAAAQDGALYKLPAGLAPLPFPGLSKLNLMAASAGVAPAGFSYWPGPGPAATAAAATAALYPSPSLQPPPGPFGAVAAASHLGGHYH
To be noted: protein: recombinant; tags: N-terminal GST; dsDNA, one strand shown. An outline of the steps: (§1)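 After expression in yeast as GST fusions, human transcription factors were bound to glutathione beads, DNA-barcoded and mixed with a tag-only sample. The pools were incubated with 200 nmole of a 16-mer random double-stranded DNA library in Tris/NaCl/DTT/glycerol buffer (30 min, room temperature), washed and crosslinked with 0.1% formaldehyde. Proximity ligation with BsaI/T4 ligase ran for 1 h at 37 °C, before PCR amplification and sequencing on an Illumina NextSeq500. Binding signal is a hexamer's read frequency for a factor divided by its frequency for the tag-only sample.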

A further test deals with ETV5 (Homo sapiens, UniProt P41161 1-510). To be noted: protein: recombinant; tags: N-terminal GST; dsDNA, one strand shown. In short, it runs like this: as §1
A further test addresses HSF1 (Homo sapiens, UniProt Q00613 1-529). The settings on record: protein: recombinant; tags: N-terminal GST; chain copies: 3; dsDNA, one strand shown. In short, it runs like this: as §1
The next test concerns the target T2, SPIC (Homo sapiens, UniProt Q8N5J4 1-248).
T2 sequence: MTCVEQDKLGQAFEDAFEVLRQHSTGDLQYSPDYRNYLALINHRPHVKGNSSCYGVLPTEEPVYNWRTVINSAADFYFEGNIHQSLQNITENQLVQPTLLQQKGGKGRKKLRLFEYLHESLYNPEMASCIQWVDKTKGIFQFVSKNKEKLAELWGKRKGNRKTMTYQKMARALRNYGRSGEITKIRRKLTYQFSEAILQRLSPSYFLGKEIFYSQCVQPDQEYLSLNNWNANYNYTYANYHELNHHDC
To be noted: protein: recombinant; tags: N-terminal GST; dsDNA, one strand shown. An outline of the steps: as §1

A further test deals with ELF4 (Homo sapiens, UniProt Q99607 1-663). The settings on record: protein: recombinant; tags: N-terminal GST; dsDNA, one strand shown. In short, it runs like this:
as §1

A further test addresses T3, ELK4 (Homo sapiens, UniProt P28324-2 1-405).
T3 sequence: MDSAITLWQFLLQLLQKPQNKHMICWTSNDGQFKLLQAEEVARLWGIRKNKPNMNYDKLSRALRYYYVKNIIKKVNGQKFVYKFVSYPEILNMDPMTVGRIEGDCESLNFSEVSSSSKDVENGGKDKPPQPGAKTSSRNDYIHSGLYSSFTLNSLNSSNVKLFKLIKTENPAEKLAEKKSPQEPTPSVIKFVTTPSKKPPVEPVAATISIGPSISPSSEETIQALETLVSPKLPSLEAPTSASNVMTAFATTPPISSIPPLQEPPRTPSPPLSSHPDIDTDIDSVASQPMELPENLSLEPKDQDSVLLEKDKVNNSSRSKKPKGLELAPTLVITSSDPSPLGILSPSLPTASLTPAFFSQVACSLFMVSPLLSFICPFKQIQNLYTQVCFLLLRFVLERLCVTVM
To be noted: protein: recombinant; tags: N-terminal GST; dsDNA, one strand shown. An outline of the steps: as §1

Another test concerns the target T4, ETV2 (Homo sapiens, UniProt O00321 1-342).
T4 sequence: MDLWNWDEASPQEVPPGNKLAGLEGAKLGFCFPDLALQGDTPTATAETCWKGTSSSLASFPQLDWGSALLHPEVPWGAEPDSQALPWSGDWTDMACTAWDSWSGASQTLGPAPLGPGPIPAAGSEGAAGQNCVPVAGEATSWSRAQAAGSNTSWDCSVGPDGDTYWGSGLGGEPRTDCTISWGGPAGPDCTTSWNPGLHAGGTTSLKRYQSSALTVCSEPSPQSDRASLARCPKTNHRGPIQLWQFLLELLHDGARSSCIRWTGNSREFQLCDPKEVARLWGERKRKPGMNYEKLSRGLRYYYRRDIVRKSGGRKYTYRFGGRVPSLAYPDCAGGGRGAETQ
The settings on record: protein: recombinant; tags: N-terminal GST; dsDNA, one strand shown. An outline of the steps:
as §1

A further test has as its target T5, ELF3 (Homo sapiens, UniProt P78545 1-371).
T5 sequence: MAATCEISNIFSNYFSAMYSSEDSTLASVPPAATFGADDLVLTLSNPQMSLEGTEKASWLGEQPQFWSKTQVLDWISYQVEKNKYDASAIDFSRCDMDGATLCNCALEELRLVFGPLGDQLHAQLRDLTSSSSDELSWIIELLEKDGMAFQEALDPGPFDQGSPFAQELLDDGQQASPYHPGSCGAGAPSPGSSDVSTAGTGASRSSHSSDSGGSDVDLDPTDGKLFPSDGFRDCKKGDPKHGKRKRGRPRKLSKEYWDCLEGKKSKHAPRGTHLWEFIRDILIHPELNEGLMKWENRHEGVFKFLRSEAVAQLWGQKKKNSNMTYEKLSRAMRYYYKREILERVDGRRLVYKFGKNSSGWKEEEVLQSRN
To be noted: protein: recombinant; tags: N-terminal GST; dsDNA, one strand shown. An outline of the steps:
as §1

A further test concerns the target CRX (Homo sapiens, UniProt O43186 1-299). The settings on record: protein: recombinant; tags: N-terminal GST; dsDNA, one strand shown. An outline of the steps: as §1
The next test concerns the target ETV1 (Homo sapiens, UniProt P50549 1-477). The settings on record: protein: recombinant; tags: N-terminal GST; dsDNA, one strand shown. An outline of the steps:
as §1

Another test has as its target T6, ERF (Homo sapiens, UniProt P50548 1-548).
T6 sequence: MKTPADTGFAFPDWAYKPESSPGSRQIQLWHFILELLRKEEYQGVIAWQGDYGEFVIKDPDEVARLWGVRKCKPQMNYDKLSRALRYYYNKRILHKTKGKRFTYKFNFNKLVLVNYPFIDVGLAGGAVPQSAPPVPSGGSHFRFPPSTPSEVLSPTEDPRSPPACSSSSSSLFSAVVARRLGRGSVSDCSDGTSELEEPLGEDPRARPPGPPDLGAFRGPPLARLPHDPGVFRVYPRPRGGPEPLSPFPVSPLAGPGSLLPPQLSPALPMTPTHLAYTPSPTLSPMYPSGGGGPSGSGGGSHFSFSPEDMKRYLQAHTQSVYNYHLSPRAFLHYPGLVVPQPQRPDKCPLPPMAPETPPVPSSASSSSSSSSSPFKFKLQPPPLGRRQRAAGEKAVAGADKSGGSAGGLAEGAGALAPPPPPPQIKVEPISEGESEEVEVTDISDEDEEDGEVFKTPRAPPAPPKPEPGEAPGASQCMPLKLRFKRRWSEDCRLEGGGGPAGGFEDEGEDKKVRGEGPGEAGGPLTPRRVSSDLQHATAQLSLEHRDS
To be noted: protein: recombinant; tags: N-terminal GST; dsDNA, one strand shown. In short, it runs like this:
as §1

Another test concerns the target T7, ETV3L (Homo sapiens, UniProt Q6ZN32 1-361).
T7 sequence: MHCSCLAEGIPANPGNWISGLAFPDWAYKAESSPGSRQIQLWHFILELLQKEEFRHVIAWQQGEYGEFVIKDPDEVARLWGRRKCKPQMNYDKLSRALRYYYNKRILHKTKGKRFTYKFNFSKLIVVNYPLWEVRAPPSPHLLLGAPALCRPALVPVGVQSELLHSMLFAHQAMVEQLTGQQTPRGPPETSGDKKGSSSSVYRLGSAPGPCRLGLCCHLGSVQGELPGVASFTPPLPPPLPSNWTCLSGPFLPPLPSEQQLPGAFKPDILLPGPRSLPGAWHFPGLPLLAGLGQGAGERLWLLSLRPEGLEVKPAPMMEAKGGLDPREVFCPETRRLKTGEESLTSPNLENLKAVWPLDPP
To be noted: protein: recombinant; tags: N-terminal GST; dsDNA, one strand shown. In short, it runs like this:
as §1

The next test deals with T8, ETS2 (Homo sapiens, UniProt P15036 1-469).
T8 sequence: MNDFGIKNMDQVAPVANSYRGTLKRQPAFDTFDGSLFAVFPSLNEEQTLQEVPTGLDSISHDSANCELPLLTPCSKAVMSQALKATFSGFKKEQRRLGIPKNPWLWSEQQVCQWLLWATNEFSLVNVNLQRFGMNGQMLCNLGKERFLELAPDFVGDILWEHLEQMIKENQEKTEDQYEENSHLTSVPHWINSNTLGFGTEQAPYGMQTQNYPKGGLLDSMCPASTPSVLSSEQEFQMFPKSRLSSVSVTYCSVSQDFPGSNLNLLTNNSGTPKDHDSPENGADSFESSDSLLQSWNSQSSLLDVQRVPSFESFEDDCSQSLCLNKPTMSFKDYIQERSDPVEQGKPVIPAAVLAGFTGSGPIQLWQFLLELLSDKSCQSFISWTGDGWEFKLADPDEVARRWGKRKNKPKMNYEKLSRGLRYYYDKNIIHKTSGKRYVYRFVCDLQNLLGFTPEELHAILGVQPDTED
To be noted: protein: recombinant; tags: N-terminal GST; dsDNA, one strand shown. In short, it runs like this: as §1

Another test deals with T9, SPDEF (Homo sapiens, UniProt O95238 1-335).
T9 sequence: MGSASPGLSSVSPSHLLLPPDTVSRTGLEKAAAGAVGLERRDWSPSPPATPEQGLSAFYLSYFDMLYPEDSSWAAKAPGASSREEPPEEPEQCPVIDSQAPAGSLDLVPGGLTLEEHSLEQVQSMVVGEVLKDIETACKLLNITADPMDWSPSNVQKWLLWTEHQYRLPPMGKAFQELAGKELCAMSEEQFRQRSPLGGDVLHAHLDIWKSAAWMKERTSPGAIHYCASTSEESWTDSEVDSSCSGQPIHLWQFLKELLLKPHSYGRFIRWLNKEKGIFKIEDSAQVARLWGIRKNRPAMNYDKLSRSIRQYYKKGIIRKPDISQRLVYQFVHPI
To be noted: protein: recombinant; tags: N-terminal GST; dsDNA, one strand shown. In short, it runs like this: as §1

For a further test, the target named is T10, ETV7 (Homo sapiens, UniProt Q9Y603 1-341).
T10 sequence: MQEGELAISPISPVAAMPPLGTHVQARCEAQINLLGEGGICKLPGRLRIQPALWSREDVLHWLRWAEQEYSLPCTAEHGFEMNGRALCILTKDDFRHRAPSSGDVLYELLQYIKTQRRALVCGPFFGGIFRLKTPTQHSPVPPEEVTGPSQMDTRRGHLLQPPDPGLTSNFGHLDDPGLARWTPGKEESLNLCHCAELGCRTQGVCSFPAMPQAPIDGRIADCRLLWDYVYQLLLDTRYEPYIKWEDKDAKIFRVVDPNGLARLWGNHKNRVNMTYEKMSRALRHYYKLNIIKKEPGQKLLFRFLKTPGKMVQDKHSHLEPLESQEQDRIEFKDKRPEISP
The settings on record: protein: recombinant; tags: N-terminal GST; dsDNA, one strand shown. In short, it runs like this: as §1

In another test the target is T11, ELF5 (Homo sapiens, UniProt Q9UKW6-2 1-255).
T11 sequence: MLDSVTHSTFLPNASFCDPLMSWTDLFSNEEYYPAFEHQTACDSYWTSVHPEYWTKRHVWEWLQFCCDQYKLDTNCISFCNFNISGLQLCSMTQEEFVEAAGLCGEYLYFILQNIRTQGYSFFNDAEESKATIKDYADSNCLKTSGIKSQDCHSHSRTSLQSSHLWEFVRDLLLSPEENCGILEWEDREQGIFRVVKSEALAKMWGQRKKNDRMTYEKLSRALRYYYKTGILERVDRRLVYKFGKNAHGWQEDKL
To be noted: protein: recombinant; tags: N-terminal GST; dsDNA, one strand shown. In short, it runs like this:
as §1

Another test concerns the target T12, ETV3 (Homo sapiens, UniProt P41162-2 1-143).
T12 sequence: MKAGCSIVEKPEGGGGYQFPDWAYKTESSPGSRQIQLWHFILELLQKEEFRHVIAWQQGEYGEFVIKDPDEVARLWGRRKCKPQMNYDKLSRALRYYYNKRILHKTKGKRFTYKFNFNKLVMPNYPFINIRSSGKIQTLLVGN
To be noted: protein: recombinant; tags: N-terminal GST; dsDNA, one strand shown. An outline of the steps: as §1

The target in the next test is ETV6 (Homo sapiens, UniProt P41212 1-452). The settings on record: protein: recombinant; tags: N-terminal GST; dsDNA, one strand shown. In short, it runs like this:
as §1

ELF4, sequence (Q99607 whole entry): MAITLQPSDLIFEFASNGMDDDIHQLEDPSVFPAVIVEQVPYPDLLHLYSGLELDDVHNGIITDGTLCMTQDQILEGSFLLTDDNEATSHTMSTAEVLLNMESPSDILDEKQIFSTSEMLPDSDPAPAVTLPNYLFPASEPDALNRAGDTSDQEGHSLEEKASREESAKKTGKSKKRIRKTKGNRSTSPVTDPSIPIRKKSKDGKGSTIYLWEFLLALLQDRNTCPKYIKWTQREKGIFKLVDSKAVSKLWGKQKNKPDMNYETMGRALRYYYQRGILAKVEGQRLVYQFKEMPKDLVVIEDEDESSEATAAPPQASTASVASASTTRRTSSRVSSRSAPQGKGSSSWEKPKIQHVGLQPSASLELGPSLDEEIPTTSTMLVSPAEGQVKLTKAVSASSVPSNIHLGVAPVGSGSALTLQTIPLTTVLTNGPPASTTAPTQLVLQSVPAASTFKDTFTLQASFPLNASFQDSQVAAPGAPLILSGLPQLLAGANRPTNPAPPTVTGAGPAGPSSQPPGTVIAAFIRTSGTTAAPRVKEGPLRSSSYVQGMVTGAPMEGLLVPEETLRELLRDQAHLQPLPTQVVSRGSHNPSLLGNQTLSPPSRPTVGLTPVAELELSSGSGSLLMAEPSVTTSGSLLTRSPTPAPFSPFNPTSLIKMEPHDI
ETV5, sequence (P41161 whole entry): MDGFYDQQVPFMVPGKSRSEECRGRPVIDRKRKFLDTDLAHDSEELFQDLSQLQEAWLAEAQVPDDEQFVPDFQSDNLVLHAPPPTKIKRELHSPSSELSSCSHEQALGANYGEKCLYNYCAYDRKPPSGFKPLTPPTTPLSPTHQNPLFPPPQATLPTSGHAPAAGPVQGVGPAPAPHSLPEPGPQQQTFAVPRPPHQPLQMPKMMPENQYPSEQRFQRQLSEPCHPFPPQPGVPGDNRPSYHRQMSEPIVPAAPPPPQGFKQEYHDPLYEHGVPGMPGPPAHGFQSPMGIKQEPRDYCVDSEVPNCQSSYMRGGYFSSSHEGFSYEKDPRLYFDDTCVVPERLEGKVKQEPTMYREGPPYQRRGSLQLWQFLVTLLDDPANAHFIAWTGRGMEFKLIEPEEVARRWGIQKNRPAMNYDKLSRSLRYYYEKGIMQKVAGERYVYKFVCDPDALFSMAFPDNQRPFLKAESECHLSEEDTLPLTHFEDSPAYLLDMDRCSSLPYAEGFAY
ETV6, sequence (P41212 whole entry): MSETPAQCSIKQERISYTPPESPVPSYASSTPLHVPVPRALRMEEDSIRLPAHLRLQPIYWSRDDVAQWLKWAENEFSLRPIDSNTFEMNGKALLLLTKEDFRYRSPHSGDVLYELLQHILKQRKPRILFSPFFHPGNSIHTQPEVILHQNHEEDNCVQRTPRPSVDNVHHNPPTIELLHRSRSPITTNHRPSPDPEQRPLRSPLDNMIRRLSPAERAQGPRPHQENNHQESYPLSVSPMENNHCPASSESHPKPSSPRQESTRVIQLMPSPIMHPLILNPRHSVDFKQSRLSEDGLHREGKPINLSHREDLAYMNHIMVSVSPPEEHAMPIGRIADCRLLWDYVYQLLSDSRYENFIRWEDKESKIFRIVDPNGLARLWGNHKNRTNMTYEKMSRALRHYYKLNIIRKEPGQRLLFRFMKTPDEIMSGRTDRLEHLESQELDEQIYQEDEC
CRX, sequence (O43186 whole entry): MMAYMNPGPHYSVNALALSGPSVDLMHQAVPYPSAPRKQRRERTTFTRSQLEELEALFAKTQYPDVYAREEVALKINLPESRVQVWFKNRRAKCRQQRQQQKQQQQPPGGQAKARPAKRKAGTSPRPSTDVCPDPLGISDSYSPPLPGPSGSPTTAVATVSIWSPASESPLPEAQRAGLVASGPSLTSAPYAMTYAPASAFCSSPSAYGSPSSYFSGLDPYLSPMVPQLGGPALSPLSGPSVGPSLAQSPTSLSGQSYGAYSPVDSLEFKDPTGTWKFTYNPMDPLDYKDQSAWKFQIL
HSF1, sequence (Q00613 whole entry): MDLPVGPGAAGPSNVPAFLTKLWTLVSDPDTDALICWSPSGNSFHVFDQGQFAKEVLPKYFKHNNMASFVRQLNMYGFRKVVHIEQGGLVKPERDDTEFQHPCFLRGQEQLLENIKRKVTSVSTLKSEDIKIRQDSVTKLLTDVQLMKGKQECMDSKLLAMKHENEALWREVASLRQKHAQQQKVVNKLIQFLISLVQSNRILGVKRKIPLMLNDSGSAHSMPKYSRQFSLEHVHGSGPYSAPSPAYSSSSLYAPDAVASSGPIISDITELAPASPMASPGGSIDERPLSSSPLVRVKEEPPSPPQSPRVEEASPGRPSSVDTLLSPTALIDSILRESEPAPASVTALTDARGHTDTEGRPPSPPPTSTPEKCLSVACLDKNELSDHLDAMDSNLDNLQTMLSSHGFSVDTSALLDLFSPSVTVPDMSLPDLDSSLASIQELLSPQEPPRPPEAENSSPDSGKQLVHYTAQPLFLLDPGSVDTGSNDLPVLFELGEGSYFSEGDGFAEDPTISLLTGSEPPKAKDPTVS
ETV1, sequence (P50549 whole entry): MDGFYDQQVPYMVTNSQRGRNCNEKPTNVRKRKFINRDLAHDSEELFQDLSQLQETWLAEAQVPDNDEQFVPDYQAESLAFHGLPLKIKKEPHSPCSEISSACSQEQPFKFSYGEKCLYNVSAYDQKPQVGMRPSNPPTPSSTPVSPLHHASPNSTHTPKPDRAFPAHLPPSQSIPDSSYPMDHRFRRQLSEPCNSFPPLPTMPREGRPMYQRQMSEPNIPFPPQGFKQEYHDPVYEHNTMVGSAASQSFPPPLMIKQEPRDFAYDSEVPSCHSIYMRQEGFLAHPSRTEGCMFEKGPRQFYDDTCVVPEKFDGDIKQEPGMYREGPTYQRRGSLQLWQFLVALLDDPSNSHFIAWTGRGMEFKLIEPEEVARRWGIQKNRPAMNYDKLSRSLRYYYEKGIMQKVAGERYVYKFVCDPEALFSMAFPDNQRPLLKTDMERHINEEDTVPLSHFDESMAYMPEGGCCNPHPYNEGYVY

Take ACATAA: the binding signal with FEV was 1.04 fold enrichment (6-mer frequency, TF over GST control); in the test with ETV5, 1.13 fold enrichment (6-mer frequency, TF over GST control); with HSF1 it was 1.2 fold enrichment (6-mer frequency, TF over GST control); in the test with SPIC, 1.19 fold enrichment (6-mer frequency, TF over GST control); with ELF4, 1.09 fold enrichment (6-mer frequency, TF over GST control); in the test with ELK4 it was 1.14 fold enrichment (6-mer frequency, TF over GST control). The binding signal is 1.15 fold enrichment (6-mer frequency, TF over GST control) in the test with ETV2; 1.17 fold enrichment (6-mer frequency, TF over GST control) with ELF3; 1.34 fold enrichment (6-mer frequency, TF over GST control) with CRX; 1.07 fold enrichment (6-mer frequency, TF over GST control) with ETV1; 1.05 fold enrichment (6-mer frequency, TF over GST control) in the test with ERF; 1.1 fold enrichment (6-mer frequency, TF over GST control) with ETV3L. Besides, the binding signal was 1.07 fold enrichment (6-mer frequency, TF over GST control) in the test with ETS2; 1.03 fold enrichment (6-mer frequency, TF over GST control) with SPDEF; 1.11 fold enrichment (6-mer frequency, TF over GST control) with ETV7; 1.09 fold enrichment (6-mer frequency, TF over GST control) with ELF5; 1.09 fold enrichment (6-mer frequency, TF over GST control) with ETV3; 1.08 fold enrichment (6-mer frequency, TF over GST control) with ETV6.
